From PubChem BioAssay
The source made the active and inactive calls. Unless noted, the rule behind the calls is not given here.

Assays:
[1] = compounds binding Alexa647 anti-His antibody – biochemical, small-molecule microarray, 635 nm fluorescence, artefact control for SMM control protein annotation, primary screen (AID 1128); conditions: higher = more signal;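 note: score merges feature fluorescence with signal-to-noise for each printed compound spot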
[2] = tested on: Human papillomavirus type 1a E7 protein (residues 1-88); experiment: HPV1a E7 small-molecule binders, primary screen, biochemical, small-molecule microarray, residues 1-88, 635 nm (AID 1129); conditions: small-molecule microarray binding, fluorescence 635 nm; higher = more signal
[3] = molecular target: Focal adhesion kinase 1 (Homo sapiens) (UniProt Q05397); experiment: PTK2 protein binding on printed compound slides – biochemical, small-molecule microarray, 635/667 nm fluorescence, BSA, DTT, primary screen (AID 1130); conditions: 635 nm fluorescence, higher = more signal;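 note: composite of spot emission at 667 nm and signal to noise over triplicate slides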
Sequence of Focal adhesion kinase 1 (Homo sapiens) (Q05397 whole entry, looked up): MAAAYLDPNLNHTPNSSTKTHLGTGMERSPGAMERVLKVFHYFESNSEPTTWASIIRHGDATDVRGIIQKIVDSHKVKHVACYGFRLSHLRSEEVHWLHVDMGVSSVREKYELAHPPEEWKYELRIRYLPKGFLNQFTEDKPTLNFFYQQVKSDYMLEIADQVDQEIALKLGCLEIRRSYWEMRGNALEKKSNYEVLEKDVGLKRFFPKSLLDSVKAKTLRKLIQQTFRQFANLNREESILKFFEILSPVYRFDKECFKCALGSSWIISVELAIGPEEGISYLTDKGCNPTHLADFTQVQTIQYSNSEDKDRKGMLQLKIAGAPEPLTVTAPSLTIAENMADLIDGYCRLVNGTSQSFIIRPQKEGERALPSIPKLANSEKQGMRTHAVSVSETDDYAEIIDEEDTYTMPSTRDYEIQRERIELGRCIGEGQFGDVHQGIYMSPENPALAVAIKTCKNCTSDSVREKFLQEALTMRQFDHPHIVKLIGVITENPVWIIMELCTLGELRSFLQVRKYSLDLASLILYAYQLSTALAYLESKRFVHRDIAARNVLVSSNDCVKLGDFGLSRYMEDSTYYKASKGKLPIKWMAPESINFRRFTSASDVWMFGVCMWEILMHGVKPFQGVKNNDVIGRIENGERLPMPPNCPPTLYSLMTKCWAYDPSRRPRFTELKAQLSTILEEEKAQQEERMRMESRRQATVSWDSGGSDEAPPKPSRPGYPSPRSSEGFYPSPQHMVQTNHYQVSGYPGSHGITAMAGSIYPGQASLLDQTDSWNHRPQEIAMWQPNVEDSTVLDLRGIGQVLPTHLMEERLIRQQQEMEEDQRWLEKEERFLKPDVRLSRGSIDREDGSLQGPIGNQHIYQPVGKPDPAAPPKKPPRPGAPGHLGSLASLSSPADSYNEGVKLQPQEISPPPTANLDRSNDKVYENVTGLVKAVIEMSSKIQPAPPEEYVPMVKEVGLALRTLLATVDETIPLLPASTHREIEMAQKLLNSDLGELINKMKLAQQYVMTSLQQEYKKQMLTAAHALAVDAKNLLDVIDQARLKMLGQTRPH

[4] = tested on: Fibrinogen (Alexa647-labelled); experiment: Alexa647-fibrinogen binding to printed small molecules – biochemical, small-molecule microarray, 635/667 nm fluorescence, artefact control for SMM control-protein annotation, profiling panel (AID 1131); conditions: fibrinogen-A647 binding fluorescence, higher = more signal;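 note: z-score merges 667 nm fluorescence with per-spot signal-to-noise over triplicate slides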
[5] = molecular target: Follistatin (Homo sapiens) (UniProt P19883); experiment: FST protein binding to printed compounds – biochemical, small-molecule microarray, 635/667 nm fluorescence, primary screen (AID 1132); conditions: 635 nm fluorescence, higher = more signal
Sequence of Follistatin (Homo sapiens) (P19883 whole entry, looked up): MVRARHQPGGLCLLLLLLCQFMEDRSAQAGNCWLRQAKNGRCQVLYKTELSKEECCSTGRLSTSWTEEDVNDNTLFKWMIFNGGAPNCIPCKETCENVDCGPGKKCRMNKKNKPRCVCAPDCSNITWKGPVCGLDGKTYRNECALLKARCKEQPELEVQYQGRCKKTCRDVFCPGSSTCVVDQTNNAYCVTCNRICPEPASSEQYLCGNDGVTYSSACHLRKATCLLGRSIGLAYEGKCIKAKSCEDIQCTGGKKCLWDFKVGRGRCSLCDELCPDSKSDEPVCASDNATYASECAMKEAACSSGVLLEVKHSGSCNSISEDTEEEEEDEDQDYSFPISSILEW

[6] = molecular target: Fibroblast growth factor 2 (Homo sapiens) (UniProt P09038); experiment: basic fibroblast growth factor binding to printed compounds – biochemical, small-molecule microarray, 635/667 nm fluorescence, primary screen (AID 1133); conditions: FGF2, fluorescence 635/667, higher = more signal
Sequence of Fibroblast growth factor 2 (Homo sapiens) (P09038 whole entry, looked up): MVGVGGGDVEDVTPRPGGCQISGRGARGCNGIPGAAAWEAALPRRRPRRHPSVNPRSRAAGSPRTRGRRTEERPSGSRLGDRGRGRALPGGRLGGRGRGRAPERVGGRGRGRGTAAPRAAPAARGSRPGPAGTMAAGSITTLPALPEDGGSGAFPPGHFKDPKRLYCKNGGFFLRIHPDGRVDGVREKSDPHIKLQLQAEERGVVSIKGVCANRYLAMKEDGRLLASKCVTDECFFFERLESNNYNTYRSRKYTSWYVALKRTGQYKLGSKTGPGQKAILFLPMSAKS

[7] = JC-1 mitochondrial potential readout, lung cancer cells – cell-based, A549, JC-1 fluorescence, basal, 24 h, 100 nL, profiling panel (AID 1138); conditions: higher = more signal;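 note: A549 lung adenocarcinoma cells under basal conditions with no added stimulus; test concentration not given here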
[8] = tested on: Lefty1; experiment: Lefty1 protein binding to printed compounds – biochemical, small-molecule microarray, 635/667 nm fluorescence, primary screen (AID 1139); conditions: fluorescence 635/667, higher = more signal
[9] = tested on: wheat germ agglutinin (Triticum aestivum), Alexa647-labelled; experiment: Alexa647-WGA lectin binding to printed small molecules – biochemical, small-molecule microarray, 635/667 nm fluorescence, artefact control for SMM control-protein annotation, profiling panel (AID 1140); conditions: WGA-A647 binding, 635 nm fluorescence, higher = more signal;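 note: score merges 667 nm feature emission with signal to noise over triplicate slides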
[10] = molecular target: Luciferin 4-monooxygenase (Photinus pyralis) (UniProt P08659); experiment: inhibition of purified Photinus pyralis luciferase – biochemical, luminescence, purified enzyme, 2006 set, primary screen (AID 1141); conditions: purified firefly luciferase, SteadyGlo luminescence, 30 min; higher = more signal, called active from +8 up or from −8 down;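 note: cell-free assay with purified firefly luciferase at 100 ng per well in PBS; test concentration not given here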
Sequence of Luciferin 4-monooxygenase (Photinus pyralis) (P08659 whole entry, looked up): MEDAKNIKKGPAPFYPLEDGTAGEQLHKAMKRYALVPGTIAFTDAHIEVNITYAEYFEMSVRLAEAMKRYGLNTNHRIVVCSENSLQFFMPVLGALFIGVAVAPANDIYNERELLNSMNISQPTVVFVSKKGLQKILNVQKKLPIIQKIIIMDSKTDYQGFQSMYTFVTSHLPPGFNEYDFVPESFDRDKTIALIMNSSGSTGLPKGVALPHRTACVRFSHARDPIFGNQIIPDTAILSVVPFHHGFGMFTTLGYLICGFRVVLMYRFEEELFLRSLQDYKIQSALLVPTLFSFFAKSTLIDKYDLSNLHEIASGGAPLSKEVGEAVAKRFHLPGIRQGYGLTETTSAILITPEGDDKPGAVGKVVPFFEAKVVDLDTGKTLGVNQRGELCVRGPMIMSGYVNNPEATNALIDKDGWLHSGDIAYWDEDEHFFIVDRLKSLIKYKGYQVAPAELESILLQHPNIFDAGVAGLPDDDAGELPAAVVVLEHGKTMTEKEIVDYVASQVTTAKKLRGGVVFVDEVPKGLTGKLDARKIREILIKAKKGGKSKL

[11] = tested on: Wnt5a (protein binding on small-molecule microarray); experiment: small molecules binding Wnt5a protein – biophysical, small-molecule microarray, 635/667 nm fluorescence, primary screen (AID 1142); conditions: 635 nm fluorescence, higher = more signal;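 note: fluorescence read at 667 nm with signal to noise per printed feature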
[12] = ATP-based viability of Huh7 replicon cells – cell-based, CellTiter-Glo luminescence, basal, 48 h, cytotoxicity control for HCV replication inhibitor project, primary screen (AID 1143); conditions: higher = more signal, called active from +8 up or from −8 down;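 note: Huh7 hepatoma cells carrying a hepatitis C replication reporter with no stimulus; test concentration not given here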
[13] = Pseudomonas biofilm growth suppression – PAO1 strain, BacTiter-Glo luminescence, LB-PBS, primary screen (AID 1144); conditions: P. aeruginosa PAO1 biofilm, 12 h, higher = more signal
[14] = basal CRE-LacZ reporter activity in PC12 – cell-based, unstimulated, primary screen (AID 1145); conditions: no forskolin, luminescence, 4.5 h, higher = more signal, called active from +8 up or from −8 down
[15] = forskolin-driven CRE-LacZ activity in PC12 – cell-based, CRE-LacZ reporter, forskolin-stimulated, primary screen (AID 1146); conditions: luminescence, 4.5 h, higher = more signal, called active from +8 up or from −8 down;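 note: PC12 cells with 6xCRE LacZ reporter stimulated by forskolin 10 µM; beta-galactosidase reporter signal reflecting CREB driven transcription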
[16] = molecular target: Streptavidin (Streptomyces avidinii) (UniProt P22629); experiment: compounds binding control protein streptavidin – biophysical, small-molecule microarray, 635/667 nm fluorescence, artefact control for SMM compound annotation, primary screen (AID 1147); conditions: higher = more signal;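 note: signal reflects streptavidin binding to arrayed compounds as a control protein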
Sequence of Streptavidin (Streptomyces avidinii) (P22629 whole entry, looked up): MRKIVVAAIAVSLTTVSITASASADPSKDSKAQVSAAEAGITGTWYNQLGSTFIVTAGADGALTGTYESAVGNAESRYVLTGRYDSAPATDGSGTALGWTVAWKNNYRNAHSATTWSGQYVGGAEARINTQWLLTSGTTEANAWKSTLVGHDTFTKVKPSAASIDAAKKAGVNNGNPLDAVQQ

[17] = probe aInhba binding on compound microarray – biochemical, small-molecule microarray, 635/667 nm fluorescence, primary screen (AID 1148); conditions: higher = more signal;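 note: score merges 667nm spot fluorescence with signal-to-noise for antibody binding to printed compounds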
[18] = molecular target: Torsin-1A (Homo sapiens) (UniProt O14656); experiment: TOR1A wild-type binding on microarray – cell lysate, small-molecule microarray, lysate, 635/667 nm, primary screen (AID 1149); conditions: COS7 hTOR1A-WT lysate, 635 nm fluorescence, higher = more signal
Sequence of Torsin-1A (Homo sapiens) (O14656 whole entry, looked up): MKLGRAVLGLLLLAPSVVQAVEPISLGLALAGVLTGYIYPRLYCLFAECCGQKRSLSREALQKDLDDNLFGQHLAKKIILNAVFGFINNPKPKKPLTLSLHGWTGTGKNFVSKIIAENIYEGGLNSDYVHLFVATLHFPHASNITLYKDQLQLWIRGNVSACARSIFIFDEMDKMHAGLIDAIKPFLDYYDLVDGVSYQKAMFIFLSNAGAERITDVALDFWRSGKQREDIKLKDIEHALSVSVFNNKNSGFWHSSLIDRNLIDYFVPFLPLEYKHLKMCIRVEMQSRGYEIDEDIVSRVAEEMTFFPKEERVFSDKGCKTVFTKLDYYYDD

[19] = molecular target: Torsin-1A (Homo sapiens) (UniProt O14656); experiment: torsin A mutant lysate binding on microarrays – cell lysate, small-molecule microarray, COS7 lysate, 635/667 nm fluorescence, primary screen (AID 1150); conditions: COS7 hTOR1A mutant lysate, 635 nm fluorescence, higher = more signal;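 note: score pools 667 nm emission and signal to noise measuring lysate protein binding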
[20] = tested on: Sonic hedgehog protein (Shh); experiment: Sonic hedgehog microarray binding compounds – biochemical, small-molecule microarray, 635/667 nm fluorescence, primary screen (AID 1151); conditions: 635 nm fluorescence, higher = more signal;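 note: Shh protein binding to compounds spotted on small-molecule microarray slides; score combines spot fluorescence intensity with signal-to-noise across triplicate slides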

Compound	composite z-score [1]	composite z-score [2]	composite z-score [3]	composite z-score [4]	composite z-score [5]	composite z-score [6]	z-score [7]	composite z-score [8]	composite z-score [9]	z-score [10]	composite z-score [11]	z-score [12]	z-score [13]	z-score [14]	z-score [15]	composite z-score [16]	composite z-score [17]	composite z-score [18]	composite z-score [19]	composite z-score [20]
CC(C)N1CC=CC23O[C@@H]4C=CCOC(=O)[C@@H]4[C@H]2C(=O)N(CCCO)[C@@H]3C1=O (stereo not given in full)	1.59	0.672	1.01	-1.14	-0.0511	-0.849	-0.384	-0.133	-0.17	-3.85 (inactive)	-0.26	-5.24 (inactive)	-2.47 (inactive)	-1.31 (inactive)	-0.931 (inactive)	-0.941	-0.182	1.12	0.874	-0.182
CC(C)OC(=O)C=C1C[C@@H](c2ccc(C(F)(F)F)cc2)O[C@@H](c2ccc(C(F)(F)F)cc2)O1	0.751	1.25	1.04	0.907	-0.0691	-0.46	-0.0127	-0.0747	1.21	-0.478 (inactive)	-0.1	-3.23 (inactive)	-1.17 (inactive)	-0.723 (inactive)	-0.163 (inactive)	-0.208	-0.157	0.827	0.483	-0.831
Cc1ccc(S[C@]2(C(=O)O)CC(=O)N(Cc3ccccc3Cl)[C@@H]2c2ccc(CO)cc2I)cc1	0.12	0.193	0.287	-0.147	0.257	0.261	-0.134	-1.23	0.435	0.341 (inactive)	-0.3	-2.09 (inactive)	-0.309 (inactive)	1.2 (inactive)	3 (inactive)	-0.657	-0.649	0.294	0.396	0.0254
COC(=O)c1ccc([C@H](NC(=O)c2ccco2)[C@]2(C)C[C@H]2C2CCCCC2)cc1	-0.162	-0.678	-0.59	-0.293	-0.633	-1.11	-0.573	-1.58	0.638	1.34 (inactive)	0.0108	-2.84 (inactive)	-0.635 (inactive)	-0.368 (inactive)	0.898 (inactive)	0.689	0.0659	-2.21	-0.568	-1.21
CCOc1cc(C(O)C2C=CC3C(=O)N(C)C(=O)C3N2Nc2ccccc2)ccc1O (stereo not given)	1.08	0.881	0.327	0.651	0.0506	-0.153	-0.203	-0.0696	0.974	-1.2 (inactive)	0.297	0.559 (inactive)	-0.947 (inactive)	0.626 (inactive)	-0.276 (inactive)	0.702	-0.0297	0.526	0.467	-0.485
COC(=O)[C@@]1(Cc2ccccc2N=[N+]=[N-])N=C(c2ccc(OCCCO)cc2)O[C@H]1c1ccccc1N=[N+]=[N-]	1.08	1.14	0.909	0.605	1.27	0.933	2.85	0.119	0.767	-5.01 (inactive)	0.323	-5.44 (inactive)	-0.455 (inactive)	1.53 (inactive)	0.237 (inactive)	0.169	0.221	-0.266	0.0067	0.58
Cc1cc(C)c(C(O)C2C=CC3C(=O)N(c4ccccc4)C(=O)C3N2Nc2ccc(C(C)C)cc2)c(C)c1 (stereo not given)	1.11	1.26	1.22	1.02	0.811	0.375	0.178	-0.138	1.39	-0.197 (inactive)	0.704	0.366 (inactive)	-0.342 (inactive)	0.629 (inactive)	1.07 (inactive)	1.71	0.375	0.385	0.333	-0.297
CCOC(=O)C1=C[C@@H](c2ccccc2)N(S(=O)(=O)c2ccc(C)cc2)[C@H]1c1ccccc1Cl	0.857	1.17	1.6	0.86	0.761	0.414	1.53	0.838	0.778	0.86 (inactive)	0.387	-3.97 (inactive)	0.533 (inactive)	-0.312 (inactive)	0.343 (inactive)	1.6	-0.0221	0.888	0.273	0.844
CC(C)Cc1ccc(CN2CC[C@@H](NC(=O)Nc3ccccc3)C2)cc1	-0.0844	-1.63	0.0749	0.494	-0.182	-0.0224	-0.749	0.08	0.244	0.398 (inactive)	0.0405	-8.72 (active)	-0.00187 (inactive)	0.757 (inactive)	-0.269 (inactive)	-0.0067	-0.148	0.257	0.274	0.826
CCCC[C@@H]1C[C@H]1[C@@H](NC(=O)c1ccccc1)c1ccc(C(F)(F)F)cc1	0.581	-0.551	-0.0796	-2.43	-1	-1.19	-0.0527	-0.549	-0.331	0.286 (inactive)	-0.547	0.085 (inactive)	0.401 (inactive)	-0.572 (inactive)	0.24 (inactive)	0.056	-0.143	-1.15	-0.349	-1.85
